Screening results: PubChem, Broad Institute
Only a sample is shown.
aSyn 5UTR act – Activators via SNCA 5'UTR binding, MLPCN; alpha-synuclein 5'UTR reporter, activators screen; activity score, % (tested at 7.5 µM), hits read low; 7.1% of 300,000 active; in the data active = activity score below about -60%
Active calls of the source: *.

SMILES	aSyn 5UTR act
O=C(N/N=C/c1ccc([N+](=O)[O-])o1)c1ccc2c(c1)OCO2	93.6
O=C(NCc1ccc2c(c1)OCO2)Nc1cccc(Cl)c1	-127.3*
COCCNC(=O)c1nc2ccccc2s1	-82.6*
COc1ccc(-c2nnc(SCC(C)C)o2)cc1	-101.9*
OCCc1ccc(O)c(-n2nc3ccccc3n2)c1	-116.7*
C=CS(=O)(=O)c1ccc(Oc2ccc(S(=O)(=O)C=C)cc2)cc1	-108.2*
Cc1cccc(NCc2nc3ccccc3n2C)c1	-192.8*
O=C(CCNC(=O)c1ccc(Cl)cc1)NCCC1=CCCCC1	-124.4*
COc1ccc(OCc2cc(C(=O)NCC3CCOCC3)no2)c(Cl)c1	-140.1*
COC(=O)Cc1csc(Nc2ccc(Cl)cc2)n1	-67.7*
CC1CCC(NC(=O)c2ccc(NS(=O)(=O)c3ccc4[nH]c(=O)[nH]c4c3)cc2)CC1 (configuration not stated)	-124.4*
CC(C)OC(=O)Cn1nnc2c(cnn2-c2ccccc2)c1=O	-97.6*
O=C(Nc1ccc(N2CCOCC2)cc1)c1ccc([N+](=O)[O-])o1	-103.3*
CCS(=O)(=O)c1ccc2oc(Nc3ccc(C(C)C)cc3)nc2c1	-94.8*
Cc1ccc(C(=O)OCC(=O)N2CCc3ccccc32)cc1	-70.2*
CC(=O)c1ccc(NC(=O)C(C)Sc2nnc(C3CCCCC3)o2)cc1 (configuration not stated)	-127.9*
CC(=O)N(Cc1ccc(F)cc1)C1=C(NCCc2ccccc2)C(=O)c2ccccc2C1=O	69.6
O=C(Cn1nnc2ccccc21)c1ccc(Br)cc1	-82.2*
COc1ccccc1Nc1nc(C2(C)CCC(=O)O2)cs1 (configuration not stated)	-106.1*
CN1CCN(C(=O)c2ccc(-c3cccs3)s2)CC1	-97.8*
Cn1cc(CCNCc2cn[nH]c2-c2ccc(-c3ccccc3)cc2)cn1	-98.0*
O=C(c1ccc(-c2ccccc2)cc1)N1CCN(c2ccccc2)CC1	-69.6*
N#Cc1ccsc1NC(=O)COc1ccc(-c2nnco2)cc1	-95.8*
Cc1ccc(C2CC(c3ccccc3)=NN2C(=S)Nc2ccccc2)o1 (configuration not stated)	-65.1*
CCOC(=O)c1ccc(CNCc2ccccc2)cc1	-65.9*
SMILES	aSyn 5UTR act
O=C(Nc1nc2ccccc2[nH]1)c1cccs1	-91.5*
COc1cccc(/C=N/Nc2cc(-n3nc(C)cc3-c3ccccc3)ncn2)c1O	110.2
Cc1cc(N2CCN(Cc3cn(C)nc3-c3ccccc3F)CC2)cc(C)n1	90.9
O=C(N/N=C/c1ccccc1[N+](=O)[O-])c1ccc2nc[nH]c2c1	-112.8*
Cc1cccc(C)c1OCC(=O)Nc1cccc(-c2nnc(-c3ccccc3)o2)c1	-90.9*
O=C(Cc1ccccc1)c1ccc(Cl)cc1	-72.7*
CCCCNC(=O)C1CC(c2cccc(F)c2)=NO1 (configuration not stated)	-93.9*
O=C(CSc1ccccc1)Nc1ccc2c(c1)OCCO2	-63.5*
CCOC(=O)C1CCCN(C(=O)CC(C)c2ccccc2)C1 (configuration not stated)	-114.6*
O=C(Nc1ccccc1F)c1ccc(C(=O)c2ccccc2)cc1	-100.1*
C/C(=N\NC(=O)c1cccc(Cl)c1)C1C(=O)c2ccccc2C1=O	-119.9*
CCOC(=O)c1ccc(Nc2nnc(C)c3ccccc23)cc1	-104.3*
COc1ccccc1C(=O)Nc1cc(C)on1	-113.5*
Cc1ccc2nc(NC(=O)CN3CCOCC3)sc2c1	-106.7*
COc1ccc(Cc2nc(-c3cccs3)no2)cc1	-115.3*
CCN(CCn1cccn1)C(=O)c1cc(COc2cc(C)ccc2C)on1	-79.0*
COCCCNc1nc(N)c([N+](=O)[O-])c(NC2CCCCC2)n1	90.1
COc1ccc(OC)c(NC(=O)NC2(C(F)(F)F)Oc3ccccc3O2)c1	-72.7*
Cc1cnc(NC(=O)CSc2nnc(-c3ccccc3)o2)s1	-138.7*
COc1ccccc1NC(=S)N/N=C/c1cccc(C)c1	-66.4*
CC(=O)Oc1ccc2occ(C(=O)c3cccs3)c2c1	-175.1*
Cn1c(NCc2ccc(Cl)cc2)nc2ccccc21	-100.3*
C/C(=N\NC(=S)Nc1ccc(F)cc1)c1ccc2c(c1)OCCO2	-80.3*
O=C(Nc1ccc(-c2cn3ccccc3n2)cc1)c1ccco1	-208.5*
Clc1nnc(N/N=C/c2ccccc2)c2ccccc12	-267.6*
SMILES	aSyn 5UTR act
CCc1ccc(-c2nc(CCl)cs2)cc1	-122.6*
Cc1[nH]c(C)c(C(=O)/C=C/c2ccc([N+](=O)[O-])cc2)c1C	-232.0*
CC(/C=N/NC(=O)c1ccccc1C)=C\c1ccccc1	-136.3*
COc1ccc(/C=N/n2c(N)nc(-c3ccccc3)c2-c2ccccc2)cc1	-62.6*
Cc1csc(NC(=O)CSc2nnc(-c3ccoc3C)o2)n1	-111.2*
CC(=O)c1cccc(NC(=O)c2cc(C(C)C)on2)c1	-101.3*
CS(=O)(=O)c1nc(-c2ccco2)cc(C(F)(F)F)n1	-75.6*
O=C1NC(c2ccc3c(c2)OCO3)Nc2ccccc21 (configuration not stated)	-179.7*
COc1ccc2[nH]c3c(NCc4ccco4)ncnc3c2c1	-112.6*
c1ccc(-c2ccc3sccc3n2)cc1	-173.4*
COC(=O)c1cn(C(=O)/C=C/c2ccc(OC)c(OC)c2)c2ccccc12	-78.0*
O=C(/C=C/Nc1ccc(F)cc1)c1cccs1	-114.5*
O=C1Nc2ccccc2S/C1=C/c1cccs1	-67.7*
N#Cc1ccsc1NC(=O)COC(=O)c1ccc(NC(N)=O)cc1	-78.0*
Cc1cccc(-n2cc(-c3ccccc3)[nH]c2=S)c1	-108.1*
CCOC(=O)C1=C(Cc2ccc(C)cc2)C(=O)c2ccccc2C1=O	-65.4*
Cc1occc1-c1nnc(SCC(=O)Nc2nc(C(C)(C)C)cs2)o1	-111.0*
O=C(CSc1nccn1-c1ccc(F)cc1)Nc1ccc2c(c1)OCO2	-65.3*
COc1cccc(Nc2ncnc3sccc23)c1	-118.2*
COC(=O)c1ccc2nc(NC(=O)COC(=O)CSc3nc(C)cc(C)n3)sc2c1	-87.8*
COc1ccc(NC(=O)N2CCCCCC2)cc1	-76.9*
CC(=O)c1ccc(N(C(=O)Cn2nnc3ccccc32)C(C(=O)NCc2ccccc2)c2ccccn2)cc1 (configuration not stated)	-105.8*
COC(=O)c1ccc(C(=O)NC2CCCc3c2cnn3-c2ccc(C)c(C)c2)cc1 (configuration not stated)	104.5
CC(C)c1cc2cc3ccc(=O)oc3cc2o1	-95.9*
CCCCNc1c(-c2ccc(SC3CCCCC3)cc2)nc2ccccn12	-83.0*
SMILES	aSyn 5UTR act
COc1cccc(/C=N/Nc2nc3ccccc3[nH]2)c1OC	-106.2*
Cc1ccc(/C=C/C(=O)Nc2cc(C)on2)cc1	-226.9*
CNC(=O)/C(C#N)=C/c1ccc(-c2ccc(Cl)cc2)o1	-125.0*
Oc1c(CN2CCCCC2)cc(Br)c2cccnc12	111.5
CCOc1c(OC(C)=O)ccc(/C=C/c2ccc3cccc(OC)c3n2)c1[N+](=O)[O-]	-75.7*
Cc1c(C(=O)NCc2ccc3c(c2)OCO3)oc2ccc(S(=O)(=O)N3CCCCCC3)cc12	60.3
Cc1cc(C(=O)CSc2nc3ccccc3o2)c(C)n1C1CC1	-164.5*
COc1cccc(-c2nnc(-c3ccccc3[N+](=O)[O-])o2)c1	-136.4*
CC1=C(C(=O)Nc2ccccn2)C(c2ccc(Cl)cc2)NC(=S)N1 (configuration not stated)	-121.7*
CO/C([O-])=N/c1c[n+](-c2ccc(C)cc2)no1	-61.5*
O=c1cc(-c2ccc(O)cc2)oc2ccc(O)cc12	-151.3*
COc1cccc(NC(=O)Nc2nc(SC(C)(C)C)ns2)c1	-130.1*
Cc1cc(OCCN2CCOCC2)ccc1Cl	-75.9*
